What was measured:
Experiment in all cases: relative growth (AUC of 72 h growth curve relative to DMSO control, dAUC) (ratio); higher = more growth (less inhibition), active = hit call of the paper
Settings in all cases: 20 µM;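 active = growth AUC significantly below the DMSO wells by Dunnett test; inactive = the rest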
[1] = test system: Aeromonas 1 (Aeromonas sp. AE235)
Summary of the method: (§1)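 For relative growth (dAUC), the spline-integrated area under the growth curve was divided by the mean of the DMSO controls. Results were averaged over three biological replicates. Each replicate used a 1:100 dilution, into 96-well plates holding each chemical at 20 µM (1% DMSO), of isolates from Icelandic stream sediments and Silwood Park soil or whole sediment communities that had been grown to carrying capacity in Luria–Bertani medium. Plates were shaken briefly before each hourly A600 reading over 72 h.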

[2] = test system: Aeromonas 2 (Aeromonas sobria)
Summary of the method: as §1

[3] = test system: Aeromonas 3 (Aeromonas popoffii)
Summary of the method: as §1

[4] = test system: Argrobacterium 1 (Agrobacterium sp.)
Summary of the method: as §1

[5] = test system: Arthrobacter 1 (Arthrobacter humicola)
Summary of the method: as §1

[6] = test system: Arthrobacter 2 (Arthrobacter humicola)
Summary of the method: as §1

[7] = test system: Arthrobacter 3 (Arthrobacter sp.)
Summary of the method: as §1

Community 4 = test system: Community 4
Summary of the method: as §1

Community 6 = test system: Community 6
Summary of the method: as §1

Community 7 = test system: Community 7
Summary of the method: as §1

Community 8 = test system: Community 8
Summary of the method: as §1

Community 9 = test system: Community 9
Summary of the method: as §1

[8] = test system: Flavobacterium 1 (Flavobacterium glaciei)
Summary of the method: as §1

[9] = test system: Flavobacterium 2 (Flavobacterium succinicans)
Summary of the method: as §1

[10] = test system: Hymenobacter 1 (Hymenobacter glaciei)
Summary of the method: as §1

[11] = test system: Microbacterium 1 (Microbacterium arborescens)
Summary of the method: as §1

[12] = test system: Neobacillus 1 (Neobacillus soli)
Summary of the method: as §1

[13] = test system: Oryzobacter 1 (Oryzobacter terrae)
Summary of the method: as §1

[14] = test system: Paenibacillus 1 (Paenibacillus castaneae)
Summary of the method: as §1

Compound | relative growth [1] | relative growth [2] | relative growth [3] | relative growth [4] | relative growth [5] | relative growth [6] | relative growth [7] | relative growth (Community 4) | relative growth (Community 6) | relative growth (Community 7) | relative growth (Community 8) | relative growth (Community 9) | relative growth [8] | relative growth [9] | relative growth [10] | relative growth [11] | relative growth [12] | relative growth [13] | relative growth [14]
CC(C)(C)c1ccc(CSc2cnn(C(C)(C)C)c(=O)c2Cl)cc1 | 1.02 (inactive) | 0.975 (inactive) | 1.03 (inactive) | 1.01 (inactive) | 1.02 (inactive) | 0.875 (inactive) | 0.98 (inactive) | 1.01 (inactive) | 1.04 (inactive) | 1.12 (inactive) | 1.03 (inactive) | 0.994 (inactive) | 0.923 (inactive) | 1 (inactive) | 1.01 (inactive) | 1.08 (inactive) | 0.915 (inactive) | 1.04 (inactive) | 0.971 (inactive)
CSc1nc(NC(C)C)nc(NC(C)C)n1 | 0.966 (inactive) | 0.971 (inactive) | 0.983 (inactive) | 1.03 (inactive) | 1.03 (inactive) | 0.956 (inactive) | 1.07 (inactive) | 0.933 (inactive) | 0.922 (inactive) | 1.02 (inactive) | 0.97 (inactive) | 0.97 (inactive) | 1.02 (inactive) | 0.946 (inactive) | 0.914 (inactive) | 1.02 (inactive) | 0.987 (inactive) | 0.978 (inactive) | 0.877 (inactive)
CCN(CC)c1nc(C)cc(OP(=S)(OC)OC)n1 | 1 (inactive) | 0.982 (inactive) | 1.02 (inactive) | 1.04 (inactive) | 0.998 (inactive) | 0.924 (inactive) | 0.956 (inactive) | 1.01 (inactive) | 0.982 (inactive) | 0.988 (inactive) | 1.04 (inactive) | 1.04 (inactive) | 1.05 (inactive) | 0.995 (inactive) | 1 (inactive) | 1.03 (inactive) | 1.03 (inactive) | 1.06 (inactive) | 1.02 (inactive)
Oc1ccccc1-c1ccccc1 | 1.01 (inactive) | 0.967 (inactive) | 1.01 (inactive) | 0.914 (inactive) | 0.929 (inactive) | 0.866 (inactive) | 0.964 (inactive) | 0.851 (inactive) | 0.973 (inactive) | 1.12 (inactive) | 0.988 (inactive) | 0.974 (inactive) | 0.75 (inactive) | 0.946 (inactive) | 0.951 (inactive) | 1.04 (inactive) | 0.9 (inactive) | 1.12 (inactive) | 0.888 (inactive)
CCCCOC(=O)[C@H](C)Oc1ccc(Oc2ccc(C#N)cc2F)cc1 | 1.04 (inactive) | 1.07 (inactive) | 1.05 (inactive) | 1.11 (inactive) | 1.11 (inactive) | 0.875 (inactive) | 0.882 (inactive) | 1.03 (inactive) | 1.03 (inactive) | 1.07 (inactive) | 0.995 (inactive) | 1.06 (inactive) | 1.13 (inactive) | 0.955 (inactive) | 1.03 (inactive) | 1.04 (inactive) | 1.03 (inactive) | 1.06 (inactive) | 1.1 (inactive)
Cc1cc(C)nc(Nc2ccccc2)n1 | 0.974 (inactive) | 0.977 (inactive) | 1.07 (inactive) | 0.874 (inactive) | 0.948 (inactive) | 0.929 (inactive) | 1.03 (inactive) | 0.984 (inactive) | 1.04 (inactive) | 1.09 (inactive) | 1.03 (inactive) | 1.03 (inactive) | 1.01 (inactive) | 0.983 (inactive) | 1.1 (inactive) | 1.03 (inactive) | 0.999 (inactive) | 0.978 (inactive) | 0.762 (inactive)
O=C(NC(=O)c1c(F)cccc1F)Nc1ccc(OC(F)(F)C(F)OC(F)(F)F)c(Cl)c1 (centres undefined) | 0.958 (inactive) | 0.975 (inactive) | 0.988 (inactive) | 0.995 (inactive) | 0.843 (inactive) | 0.911 (inactive) | 0.942 (inactive) | 0.934 (inactive) | 0.934 (inactive) | 1.11 (inactive) | 0.997 (inactive) | 0.925 (inactive) | 0.951 (inactive) | 0.969 (inactive) | 0.944 (inactive) | 1.05 (inactive) | 0.888 (inactive) | 0.958 (inactive) | 0.957 (inactive)
COP(=O)(OC)OC=C(Cl)Cl | 0.937 (inactive) | 0.977 (inactive) | 0.972 (inactive) | 0.977 (inactive) | 0.856 (inactive) | 0.86 (inactive) | 0.916 (inactive) | 0.961 (inactive) | 0.961 (inactive) | 1.09 (inactive) | 0.997 (inactive) | 0.964 (inactive) | 1.01 (inactive) | 0.965 (inactive) | 0.909 (inactive) | 0.975 (inactive) | 0.893 (inactive) | 0.94 (inactive) | 0.984 (inactive)
CO/N=C(/C(=O)OC)c1ccccc1CO/N=C(\C)c1cccc(C(F)(F)F)c1 | 0.966 (inactive) | 0.929 (inactive) | 0.961 (inactive) | 1.07 (inactive) | 0.928 (inactive) | 0.876 (inactive) | 0.97 (inactive) | 0.822 (inactive) | 0.809 (inactive) | 1.05 (inactive) | 0.968 (inactive) | 0.784 (inactive) | 0.975 (inactive) | 0.943 (inactive) | 1.05 (inactive) | 0.99 (inactive) | 1 (inactive) | 1.26 | 0.9 (inactive)
CSc1nnc(C(C)(C)C)c(=O)n1N | 0.969 (inactive) | 1.01 (inactive) | 1.04 (inactive) | 0.991 (inactive) | 0.948 (inactive) | 1.06 (inactive) | 0.961 (inactive) | 1.08 (inactive) | 1.02 (inactive) | 1 (inactive) | 1.04 (inactive) | 1.05 (inactive) | 1.03 (inactive) | 1.02 (inactive) | 1.04 (inactive) | 1 (inactive) | 1.02 (inactive) | 1.03 (inactive) | 1.02 (inactive)
N#C/N=C1\SCCN1Cc1ccc(Cl)nc1 | 0.998 (inactive) | 1 (inactive) | 1 (inactive) | 0.984 (inactive) | 1.1 (inactive) | 1.11 (inactive) | 1.06 (inactive) | 1.04 (inactive) | 1.05 (inactive) | 0.846 (inactive) | 1.07 (inactive) | 1.09 (inactive) | 1.1 (inactive) | 1.04 (inactive) | 1.21 (inactive) | 1.03 (inactive) | 1.07 (inactive) | 1.02 (inactive) | 1.05 (inactive)
